Compound activity as filed in PubChem BioAssay.
Rows were chosen to be rich in hits. Some 6.8% of all compounds tested hit in one or more screens of this group.
NS3h inh CB – hepatitis C NS3 helicase inhibition, primary screen; NS3h Cy5-dT15 DNA binding, fluorescence polarization; inhibition, % at 100 µM; 1.6% of 16,000 active; AID 687043;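 active = inhibition above the average over every tested compound plus 3 SD, cut at about 40% in these data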
Cy5 interf NS3h – enhances or quenches Cy5 fluorescence in NS3h assay; Cy5-dT15 DNA with NS3h, fluorescence interference; actives lie on both sides; signal over control mean, under 1 quenches; fluorescence interference ratio at 100 µM; 6% of 16,000 active; AID 720488;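 active = compound fluorescence over control fluorescence at most 0.8, a quencher, or at least a set upper limit, an enhancer; inactive = ratio between 0.8 and the set upper limit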
Large screens that a line does not name were inactive.

CCc1cc(=O)oc2cc(C)cc(OCC(=O)c3ccccc3)c12	Cy5 interf NS3h 1.3
COc1ccc(/C=C(\C#N)c2nn(-c3ccccc3)c(N)c2C#N)cc1[N+](=O)[O-]	Cy5 interf NS3h 0.79
N#Cc1cc([N+](=O)[O-])ccc1N=Cc1ccc(C#Cc2ccccc2)cc1	Cy5 interf NS3h 0.79
O=[N+]([O-])c1cccc2c1=C1C(Cl)=CC=C1C=2	Cy5 interf NS3h 0.54
CCOC(=O)C1=C(C)N=c2s/c(=C/c3ccc(I)o3)c(=O)n2C1c1ccccc1OC (configuration not stated)	Cy5 interf NS3h 0.73
COC(=O)c1ccc(N2C(=O)c3ccc4c5c(ccc(c35)C2=O)C(=O)N(c2ccc(C(=O)OC)cc2)C4=O)cc1	none
O=C(NCCN1CCOCC1)C(=O)NCc1ccc(Cl)cc1	Cy5 interf NS3h 1.3
O=C(N(c1cccc(C(F)(F)F)c1)C1C=CS(=O)(=O)C1)C(F)(F)F (configuration not stated)	none
CN(C1=NC(=O)S/C1=C\c1ccc([N+](=O)[O-])cc1)c1ccc(O)cc1	none
Cc1ccc(-c2ccccc2)n1-c1ccccc1C(=O)O	none
CC(C)OC(=O)c1cnn2c(C(F)(F)F)cc(-c3ccc(F)cc3)nc12	none
COc1ccc(-c2nn3c(-c4ccc(OC)c(OC)c4)nnc3s2)cc1OC	Cy5 interf NS3h 1.3
O=C(Nc1ccc(Cl)c(Cl)c1)Nc1nnc(COc2ccccc2)s1	none
O=C1NC(=S)N(c2ccc(Cl)cc2)C(=O)C1=Cc1ccsc1	none
CC(=C(C#N)C#N)c1ccc2c(c1)OCO2	Cy5 interf NS3h 0.74
O=C(Nc1cccc(O)c1)/C(=C\c1cccs1)NC(=O)c1ccccc1	none
Cc1nn2c3ccccc3n(C)c2c1C(=O)/C=C/c1ccccc1F	none
CCOc1cc(C=C2C(=O)NC(=S)NC2=O)ccc1OCCOc1ccccc1OC	none
COc1ccc(-c2nnnn2C)cc1S(=O)(=O)Nc1ccc(I)cc1	none
CCOc1ccc(NC(=O)c2ccccc2NC(=O)c2cccs2)cc1	none
O=C(CCCN1C(=O)c2ccccc2C1=O)Nc1ccccc1C(=O)N1CCOCC1	none
COCCNC(=O)Nc1ccc2nccnc2c1	none
Cc1cc([N+](=O)[O-])ccc1-c1ccc(/C=C2/C(=O)NC(=S)N(c3ccc(Cl)cc3)C2=O)o1	none
Cc1ccsc1/C=C1\SC(=S)N(Cc2ccco2)C1=O	none
CCCc1n[nH]c2c1/C(=N/O)CC(C)(C)C2	none
CCN(CC)CCOC(=O)c1ccc(NC(=O)CCN2C(=O)S/C(=C\c3ccc(OC)cc3)C2=O)cc1	none
COc1ccc(NC(=O)c2cc([N+](=O)[O-])ccc2Cl)c(OC)c1	none
Cc1ccc([N+](=O)[O-])cc1N1C(=O)C2C3C=CC(CC3)C2C1=O (configuration not stated)	none
Nc1cccc(C(=O)Nc2ccccc2)c1	none
O=C(Nc1ccc(Cl)cc1)c1cccc2ccccc12	none
COC(=O)c1c(C)oc2ccc(OCc3ccc([N+](=O)[O-])cc3)cc12	none
CN(C)c1ccc(NC(=O)c2cc(Cl)ccc2Cl)cc1	NS3h inh CB 45
Clc1ccc(/C=N\n2cnnc2)cc1	none
O=C(Nc1cccc(C(F)(F)F)c1)c1cnn2c(C(F)(F)F)cc(-c3cccs3)nc12	Cy5 interf NS3h 0.66
C#Cc1cccc(NC(=O)c2ccc(Oc3ccc(NC(=O)c4cccc(C#C)c4)cc3)cc2)c1	none
Cc1ccc(N2C(=O)C(Cl)=C(N3CCN(c4ccccc4)CC3)C2=O)c(C)c1	none
C=CCOc1c(I)cc(C=C2C(=O)NC(=S)NC2=O)cc1OCC	Cy5 interf NS3h 0.71
Nc1ccc(Nc2nc(-c3ccc(Br)cc3)cs2)cc1	Cy5 interf NS3h 0.78
CSc1ccc(S(=O)(=O)NCCSc2nc3ccccc3s2)cc1	none
Cc1nc(-c2ccccc2)c2c(=O)cc[nH]c2n1	none
COc1cc(Br)c(C2C3=C(CC(C)(C)CC3=O)OC3=C2C(=O)CC(C)(C)C3)cc1OC	Cy5 interf NS3h 0.77
CCOc1ccc(S(=O)(=O)N(CC(=O)NC)c2ccc(C)cc2)cc1	Cy5 interf NS3h 1.2
O=[N+]([O-])c1cccc(N=Cc2ccc[nH]2)c1	Cy5 interf NS3h 0.68
Cc1ccc(-c2[nH]n3c(=O)cc(-c4ccc([N+](=O)[O-])cc4)nc3c2C)cc1	Cy5 interf NS3h 0.79
